Records with an inconclusive call do not appear. Activity calls are given as the source filed them. Calls come from the whole dose curve; as a rule, active = well fitted inhibition curve with a large enough effect; inconclusive = small, poorly fitted or top-dose-only effect; inactive = flat fitted curve, though single readings scatter.
Biological target: Calcium and integrin-binding protein 1 (Homo sapiens) (UniProt Q99828)
Test: Primary qHTS for Identification of Calcium Integrin Binding Protein 1 (CIB1) Competitor (AID 1508620);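 note: GST tagged CIB1 binding a fluorescein labelled alphaIIb integrin peptide tracer; top concentration of the series differs between compounds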
Settings: CIB1-GST / FITC-alphaIIb peptide fluorescence polarization; series mostly up to 114 µM; activity change, negative = inhibition: at the top concentration
In short: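 Fluorescence polarization competition: CIB1-GST (1 uM final) preincubated with compound 15 min at room temperature, then FITC-labeled alphaIIb peptide (100 nM final) added for another 15 min. Polarization read at Ex 480/Em 540.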
% is set by controls: 0 for no effect and ±100 for the full control effect.

Chain of Calcium and integrin-binding protein 1 (Homo sapiens) (Q99828 whole entry, looked up): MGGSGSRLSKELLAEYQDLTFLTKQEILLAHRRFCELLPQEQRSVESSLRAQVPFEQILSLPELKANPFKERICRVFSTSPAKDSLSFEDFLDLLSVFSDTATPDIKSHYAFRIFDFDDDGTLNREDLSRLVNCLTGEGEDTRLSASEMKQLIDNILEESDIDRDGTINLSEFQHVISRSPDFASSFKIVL

SMILES	activity change, negative = inhibition
N=c1c2c(ncn1CCN1CCOCC1)Oc1ccc3ccccc3c1C2c1ccccc1 (configuration not stated)	0.14% (inactive)
COc1cc(O)c(C(CC(=O)N2CCCC(c3ccccc3)C2)c2ccc3c(c2)OCO3)c(OC)c1 (configuration not stated)	-0.998% [at 228 µM] (inactive)
Cc1cc(C)nc(NC(=S)N2CCN(c3cc(Cl)cc(Cl)n3)CC2)c1	-1.49% (inactive)
Cc1cnccc1-c1nc(Nc2ccc(F)c(F)c2)c2ccccc2n1	8.68% (inactive)
Cc1ccc(-c2nc3ccccc3s2)cc1NC(=O)c1ccc(-c2cccc(Cl)c2)o1	3.91% (inactive)
O=[S+]([O-])(c1cc2ccccc2o1)N1CCN([S+](=O)([O-])c2c(F)cccc2F)CC1	0.977% (inactive)
N#Cc1ccc(-c2ccc(CNc3ccc(N4CCC(C(F)(F)F)CC4)cc3)o2)cc1	-4.07% (inactive)
Cc1cccc(CNc2ncnc3ccc(-c4ccccc4Cl)cc23)c1	2.68% (inactive)
Cc1ccc(OCCn2c(CCNC(=O)c3ccc(C(C)(C)C)cc3)nc3ccccc32)cc1	5.14% (inactive)
Cn1nnnc1Sc1ncnc2scc(-c3cccs3)c12	-5.79% (inactive)
COc1ccc(C2Nc3ccccc3C(=O)N2Cc2ccc(CNC(=O)CO)cc2)cc1COc1ccc(NC(C)=O)cc1 (configuration not stated)	-3.04% (inactive)
Cc1cccc(-n2cnc3cc(C(=O)N4CC(C)CC(C)C4)ccc32)c1 (configuration not stated)	-1.16% (inactive)
Cc1cc(C)n2ncc(C(=O)NC3CCCCC3)c2n1	1.89% (inactive)
O=C1Cc2cc(S(=O)(=O)N3CCN(c4ccc(Cl)cc4)CC3)ccc2N1	-2.71% [at 228 µM] (inactive)
Cc1cc2c(s1)c1cnn(Cc3c(F)ccc(F)c3Cl)c(=O)c1n2C	11.9% (inactive)
Cn1nnnc1Sc1ncnc2scc(-c3cc4ccccc4o3)c12	-2.56% (inactive)
O=C1CCCC2=C1C(c1[nH]ncc1Cl)N=C(Nc1nc3cc([S+](=O)([O-])N4CCOCC4)ccc3o1)N2 (configuration not stated)	-6.32% (inactive)

Reference: PubChem BioAssay (NCATS)
